Molecular target: AT4G31550 (Arabidopsis thaliana, UniProt Q9SV15 228-325)
Assay: DPI-ELISA; DPI-ELISA, streptavidin 384-well plate, 1-2 pmol biotinylated dsDNA per well, crude native E. coli extract, anti-His detection; buffer as in Brand et al. [46],; high values mean tight binding
Conditions: tags: C-terminal His (pET-DEST42); label: 5' biotin on forward strand; dsDNA, one strand shown

AT4G31550, sequence (Q9SV15 228-325): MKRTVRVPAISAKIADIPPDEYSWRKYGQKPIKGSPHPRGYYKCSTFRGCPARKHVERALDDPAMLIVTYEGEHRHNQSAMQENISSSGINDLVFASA

Sequence | binding signal [absorbance]
AAAAAAACACCTGTATAGCATGGACGAAAA | 0.73 ± 0.0707
AAAAAACTACGTATATTCAGGCCCTAAAAA | 0.68 ± 0.113
AAAAAAGGCTTCCACTTTGAGTTTGCAAAA | 0.57 ± 0.099
AAAAAACCACCCAGTCTGTTTCTACTAAAA | 0.54 ± 0.141
AAAAAATCCTTTTCTCTTTCTGTTTCAAAA | 0.575 ± 0.12
AAAAAAGCTCATGGCCCTGAGGATCTAAAA | 0.73 ± 0.113
AAAAAATATCGGGCACGGTCTTGTCTAAAA | 0.585 ± 0.0495
AAAAAACGTGCGCGTGCATGTCATCGAAAA | 0.665 ± 0.0919
AAAAAAAAGCGTTACATCATATGGAAAAAA | 0.56 ± 0.0566
AAAAAAAACTCCCATACTACAACCGAAAAA | 0.53 ± 0.099
AAAAAACGTTAACACTGATTTAGGGTAAAA | 0.595 ± 0.0778
AAAAAATGCCCATGTGCACCCGTACGAAAA | 0.56 ± 0.0849
AAAAAATCTTACCCCTCCGCTTCTATAAAA | 0.72 ± 0.255
AAAAAACCTACGATGGTTCTGATCTTAAAA | 0.655 ± 0.12
AAAAAATTAGCTTATCCTTGCTTGTGAAAA | 0.655 ± 0.134
AAAAAAGTGCACGACCCATTTATATAAAAA | 0.5 ± 0.099
AAAAAAGCTTCGCGCCAGCGGGAAAA | 0.695 ± 0.0636
AAAAAATTACGTTTGTATTTGTAAAA | 0.555 ± 0.0636
AAAAAAGTTTCCTACTTGTGTCTGTGAAAA | 0.53 ± 0.0849

Sequence | binding signal [absorbance]
AAAAAAGCCATCATGGTTAGTGTACAAAAA | 0.665 ± 0.148
AAAAAACCCGTTCTACCTTATTCCTGAAAA | 0.525 ± 0.106
AAAAAAGATGATTAGTAATTGCGGAAAAAA | 0.75 ± 0.0849
AAAAAAGGGAGTCATGCTTCTTGTTTAAAA | 0.645 ± 0.0919
AAAAAAGTCTGCGTCCTACCCCATTCAAAA | 1.04 ± 0.184
AAAAAATCGCGTCCGTGCTCAATCCAAAAA | 0.48 ± 0.0566
AAAAAATACGTCTACGTGGTTGTCGTAAAA | 0.72 ± 0.127
AAAAAACATTGATAAAATCTCCAGGCAAAA | 0.63 ± 0.141
AAAAAATTACTCCTAGCCCTCATTCAAAAA | 1.36 ± 0.976
AAAAAACCTTACCTCATCCCTATCCCAAAA | 0.605 ± 0.134
AAAAAATGTGCCCGTGTGTGCTCGCGAAAA | 0.73 ± 0.0849
AAAAAATATTCCGCTTTTGGCTGAATAAAA | 0.635 ± 0.0636
AAAAAAACTTCTGTCCCTGTTCCCGTAAAA | 0.55 ± 0.127
AAAAAAGGTGAGGAAGTTGGGTATGGAAAA | 0.64 ± 0.0566
AAAAAATGTCCATCTTGCGTCTGTATAAAA | 0.79 ± 0.212
AAAAAAAAGGACATTTTTTCTTTTTGAAAA | 0.515 ± 0.0636
AAAAAAGACCGCAGCAAGAATTAAATAAAA | 0.49 ± 0.141
AAAAAATATCCTATTCTAATTTATATAAAA | 0.55 ± 0.113

Reference: publication PMC3795721, “Screening for Protein-DNA Interactions by Automatable DNA-Protein Interaction ELISA”
